Test results taken from PubChem BioAssay (NCATS).
Results filed as inconclusive are left out. The source made the active and inactive calls. Calls come from the whole dose curve; as a rule, active = well fitted inhibition curve with a large enough effect; inconclusive = small, poorly fitted or top-dose-only effect; inactive = flat fitted curve, though single readings scatter.

These compounds were tested on CRL-7250 (assay: qHTS assay to identify novel small-molecules to repurpose for Merkel cell carcinoma treatment (AID 1296009; note: nearly all actives have a fitted effect of over 60% in size)). Conditions: MCC and control cell lines, CellTiter-Glo viability, 72 h; series mostly up to 92 µM; activity change, negative = cytotoxicity: at the top concentration.
Summary of the method: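 Cell viability measured by CellTiter-Glo following 72 hr compound treatment at 37 degree celsius, with NPC and MIPE libraries tested in 8- and 11-point concentration series.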

| SMILES | outcome |
| --- | --- |
| COc1ccc(C2COc3cc(O)ccc3C2)c(O)c1OC (stereo not given) | inactive |
| C[C@]12CCC(=O)C=C1[C@@H](O)C[C@@H]1[C@@H]2[C@@H](O)C[C@@]2(C)[C@H]1CC[C@]2(O)C(=O)CO | inactive |
| CC(NCc1ccc(OCc2cccc(F)c2)cc1)C(N)=O (stereo not given) | inactive |
| C[C@H]1CC[C@@H]2N(C1)C[C@@H]1[C@H]([C@@H](O)[C@H](O)[C@]3(O)[C@H]1C[C@@]14OC5(O)[C@@H](C[C@@H](O)[C@@H]31)[C@]4(C)CC[C@@H]5O)[C@]2(C)O | inactive [at 17.4 µM] |
| C[C@H]1[C@H](C)CC[C@]2(C(=O)O)CC[C@]3(C(=O)O)C(=CCC4[C@@]5(C)CC[C@H](O[C@@H]6O[C@@H](C)[C@H](O)[C@@H](O)[C@H]6O)C(C)(C)C5CC[C@]43C)[C@H]12 (stereo not given in full) | inactive [at 17.4 µM] |
| C[C@@H]1C[C@@H](O)[C@@]2(CO)C(CO)=CCC[C@@H]2[C@@]12C[C@@H](c1ccoc1)OC2=O | inactive |
| CC[C@H](C)[C@H](NC(=O)[C@H](Cc1ccc(O)cc1)NC(=O)[C@@H](N)C(C)C)C(=O)N[C@@H](Cc1cnc[nH]1)C(=O)N1CCC[C@H]1C(=O)N[C@@H](Cc1ccccc1)C(=O)O | inactive [at 4.96 µM] |
| CCC(C)/C=C(C)/C=C/C1=CC2=CC(=O)C(C)(O)C(OC(C)=O)C2CO1 (stereo not given) | inactive |
| O=[N+]([O-])c1ccc(Oc2ccc3c(c2)CCC(c2ccccc2)O3)nc1 (stereo not given) | inactive |
| CC(C)c1c(O)ccc2c1CC[C@H]1C(C)(C)CCC[C@]21C | inactive |
| COc1ccc(/C=C/C(=O)O[C@@H]2[C@@H](OC(C)=O)[C@@H](OC(C)=O)[C@H](O[C@H]3[C@@H]4C=CO[C@@H](O[C@@H]5O[C@H](CO)[C@@H](O)[C@H](O)[C@H]5O)[C@@H]4[C@@]4(CO)O[C@@H]34)O[C@H]2C)cc1 | inactive [at 17.4 µM] |
| CC(=O)O[C@H]1C[C@@H](O)C(C)(C)C2C[C@@H](OC(C)=O)[C@@]3(C)C4=CCC(C(CO)CC(O)C5OC5(C)C)[C@]4(C)CCC3[C@]21C (stereo not given in full) | inactive [at 17.4 µM] |
| CC(=O)O[C@@H](C[C@@H]1C=C(C)C(=O)O1)[C@H](C)[C@H]1CCC2[C@@]3(C)CC[C@H](O[C@@H]4O[C@H](CO)[C@@H](O)[C@H](O)[C@H]4O[C@@H]4O[C@@H](C)[C@H](O)[C@@H](O)[C@H]4O)C(C)(C)C3CC[C@@]2(C)[C@@]12COC(=O)C2 (stereo not given in full) | inactive [at 9.27 µM] |
| COC(=O)C1=COC(OC2OC(CO)C(O)C(O)C2O)C2C(COC(=O)/C=C/c3ccc(O)cc3)C(O)C(O)C12 (stereo not given) | inactive [at 17.4 µM] |
| C/C=C(\C)C(=O)OC1C2(O)CC3=C4CC(=O)OC(c5ccoc5)C4(C)CCC3C(C)(C2=O)C(C(OC(C)=O)C(=O)OC)C1(C)C (stereo not given) | inactive [at 17.4 µM] |
| CC(C)(C)NCCCNC(=O)c1cccc(Br)c1 | inactive |
| COC(=O)/C=C/C=C/C(=O)OC1C=C2COC(=O)C2(O)C2(C)CCCC(C)(C)C12 (stereo not given) | inactive [at 17.4 µM] |
| CNc1cc2[nH]c(=O)n(-c3ccc(NC(=O)NS(=O)(=O)c4ccc(Cl)s4)cc3)c(=O)c2cc1F | inactive |
| NC(=O)c1ccc(F)c2c1C[C@@H](N(C1CCC1)C1CCC1)CO2 | inactive |
| OC[C@H]1O[C@@H](OCCc2ccccc2)[C@H](O[C@@H]2OC[C@@H](O)[C@H](O)[C@H]2O)[C@@H](O)[C@@H]1O | inactive [at 17.4 µM] |

| SMILES | outcome |
| --- | --- |
| CCCCc1c(-c2ccc(OC)cc2)[nH]c2nccnc12 | inactive |
| C=C1CCC2C(C)(COC3OC(COC(=O)CC(=O)O)C(O)C(O)C3O)CCCC2(C)C1CCC1=CCOC1=O (stereo not given) | inactive [at 17.4 µM] |
| OC[C@H]1O[C@@H](Oc2ccccc2)[C@H](O)[C@@H](O)[C@@H]1O | inactive |
| C=Cc1cc2oc(-c3ccc(O)c(F)c3)nc2cc1O | inactive |
| COC1=CC(=O)O[C@@H](/C=C/c2ccccc2)[C@@H]1O | inactive |
| OC[C@H]1O[C@@H](OCc2ccccc2)[C@H](O[C@@H]2OC[C@@H](O)[C@H](O)[C@H]2O)[C@@H](O)[C@@H]1O | inactive [at 17.4 µM] |
| C/C=C(/C)C(=O)O[C@H]1C[C@]2(C)O[C@@H]2[C@@H](OC(C)=O)[C@@]2(C)CC[C@@](O)(C(C)C)[C@H]12 | inactive |
| C[C@@H]1CC[C@]2(C(=O)O[C@@H]3O[C@H](CO)[C@@H](O)[C@H](O)[C@H]3O)CC[C@]3(C)C(=CCC4[C@@]5(C)C[C@@H](O)[C@H](O)C(C)(C)C5CC[C@]43C)C2[C@]1(C)O (stereo not given in full) | inactive [at 17.4 µM] |
| CC(=O)N[C@@H](CCCCN)C(=O)N(C)[C@@H](CC(C)C)C(=O)N[C@H](C(=O)N(C)[C@@H](Cc1ccccc1)C(=O)N[C@H](Cc1ccccc1)C(N)=O)C(C)C | inactive [at 4.96 µM] |
| CCC(=O)N[C@@H]1Cc2ccccc2[C@H](c2ccccc2)C1 | inactive |
| Cc1c(NC(=O)N2CCOCC2)ccc2c1c1ccccc1n2C(C)C | inactive |
| COC(=O)C1=COC(OC2OC(CO)C(O)C(O)C2O)C2C1C=CC2(O)CO (stereo not given) | inactive [at 17.4 µM] |
| NCc1c[nH]c(=S)n1[C@@H]1CCc2c(F)cc(F)cc2C1 | inactive |
| O=C(/C=C/N1C[C@@H]2C[C@@H]1CN2c1ccccn1)c1ccccc1O | inactive |
| COc1cccc(OC)c1-c1cc(C(=O)N[C@@H](CC(C)C)C(=O)O)nn1-c1ccnc2cc(Cl)ccc12 | inactive |
| O=C(OC(C(F)(F)F)C(F)(F)F)N1CCN(Cc2cccc(Oc3ccccc3)c2)CC1 | inactive |
| C=C1CCC2[C@@](C)(C=O)CCC[C@]2(C)[C@H]1CC/C(C)=C/CO (stereo not given in full) | inactive |
| C[C@@H]1CC[C@H]2C(C)(C)[C@H](O)[C@H](O)C[C@]2(C)[C@@]12Cc1c(O)cc3c(c1O2)CNC3=O | inactive |
| CC1(C)CC(=O)N(CCCCN2CCN(c3ncccn3)CC2)C(=O)C1 | inactive |
| CCN[C@@H]1C[C@H](N)[C@@H](O[C@H]2OC(CN)=CC[C@H]2N)[C@H](O)[C@H]1O[C@H]1OC[C@](C)(O)[C@H](NC)[C@H]1O | inactive [at 17.4 µM] |
